What all share (experiment): DAPPL (digital affinity profiling via proximity ligation, sequencing); 10 mM Tris-HCl pH 7.5, 50 mM NaCl, 1 mM DTT, 4% glycerol, room temperature, 30 min; GST-TFs on glutathione beads, 16-mer random dsDNA library, 0.1% formaldehyde crosslink after washing; high values mean tight binding
In one experiment the target is T1, FLI1 (Homo sapiens, UniProt Q01543 1-452).
T1 sequence: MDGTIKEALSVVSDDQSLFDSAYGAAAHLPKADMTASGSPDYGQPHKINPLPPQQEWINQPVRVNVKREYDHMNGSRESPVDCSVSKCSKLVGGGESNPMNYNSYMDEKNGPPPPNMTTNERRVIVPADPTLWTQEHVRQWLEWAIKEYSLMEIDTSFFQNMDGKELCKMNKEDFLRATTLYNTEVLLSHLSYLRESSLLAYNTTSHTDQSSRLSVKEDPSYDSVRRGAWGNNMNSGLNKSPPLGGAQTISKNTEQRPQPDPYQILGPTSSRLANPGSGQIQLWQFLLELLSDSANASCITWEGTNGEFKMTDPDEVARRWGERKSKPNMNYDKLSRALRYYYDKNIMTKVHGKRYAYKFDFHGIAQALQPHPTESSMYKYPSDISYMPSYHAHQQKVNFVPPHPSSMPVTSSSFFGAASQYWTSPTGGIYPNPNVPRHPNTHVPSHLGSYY
To be noted: protein: recombinant; tags: N-terminal GST; dsDNA, one strand shown. A digest of the protocol:
(§1)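 A tag-only sample was pooled with DNA-barcoded human transcription factors that had been expressed in yeast as GST fusions and captured on glutathione beads. The pools were incubated for 30 min at room temperature with 200 nmole of a random double-stranded 16-mer DNA library in Tris/NaCl/DTT/glycerol buffer, then washed, crosslinked with 0.1% formaldehyde, proximity-ligated (BsaI/T4 ligase, 1 h, 37 °C), PCR-amplified and sequenced on an Illumina NextSeq500. Binding signal is each hexamer's read frequency for a factor divided by its frequency for the tag-only sample.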

In another experiment the target is T2, ELK1 (Homo sapiens, UniProt P19419 1-428).
T2 sequence: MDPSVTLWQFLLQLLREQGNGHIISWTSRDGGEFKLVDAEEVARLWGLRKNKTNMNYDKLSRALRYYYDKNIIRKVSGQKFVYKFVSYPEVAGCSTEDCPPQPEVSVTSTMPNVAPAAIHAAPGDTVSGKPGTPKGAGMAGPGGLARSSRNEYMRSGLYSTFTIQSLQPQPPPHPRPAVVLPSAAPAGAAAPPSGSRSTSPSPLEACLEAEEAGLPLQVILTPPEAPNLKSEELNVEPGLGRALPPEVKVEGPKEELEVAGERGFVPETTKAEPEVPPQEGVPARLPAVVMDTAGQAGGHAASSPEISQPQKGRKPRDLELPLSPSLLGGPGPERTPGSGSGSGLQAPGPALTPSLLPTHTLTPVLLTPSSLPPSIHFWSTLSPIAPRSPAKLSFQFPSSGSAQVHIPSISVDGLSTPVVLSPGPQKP
To be noted: protein: recombinant; tags: N-terminal GST; dsDNA, one strand shown. The essentials: as §1

For a further experiment, the target named is T3, GABPA (Homo sapiens, UniProt Q06546 1-454).
T3 sequence: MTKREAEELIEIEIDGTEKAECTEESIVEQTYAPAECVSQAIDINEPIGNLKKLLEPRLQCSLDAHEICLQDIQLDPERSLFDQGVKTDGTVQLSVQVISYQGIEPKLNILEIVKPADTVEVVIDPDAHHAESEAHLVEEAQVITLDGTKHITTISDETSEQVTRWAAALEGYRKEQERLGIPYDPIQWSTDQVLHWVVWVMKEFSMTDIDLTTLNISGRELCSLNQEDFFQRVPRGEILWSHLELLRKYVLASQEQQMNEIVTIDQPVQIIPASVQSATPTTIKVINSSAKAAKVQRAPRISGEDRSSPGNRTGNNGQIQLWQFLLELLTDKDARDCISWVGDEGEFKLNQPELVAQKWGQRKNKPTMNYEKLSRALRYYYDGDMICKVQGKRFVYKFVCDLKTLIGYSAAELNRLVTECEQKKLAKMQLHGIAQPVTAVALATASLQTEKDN
Conditions: protein: recombinant; tags: N-terminal GST; dsDNA, one strand shown. A digest of the protocol:
as §1

The target of a further experiment is T4, ERG (Homo sapiens, UniProt P11308 1-479).
T4 sequence: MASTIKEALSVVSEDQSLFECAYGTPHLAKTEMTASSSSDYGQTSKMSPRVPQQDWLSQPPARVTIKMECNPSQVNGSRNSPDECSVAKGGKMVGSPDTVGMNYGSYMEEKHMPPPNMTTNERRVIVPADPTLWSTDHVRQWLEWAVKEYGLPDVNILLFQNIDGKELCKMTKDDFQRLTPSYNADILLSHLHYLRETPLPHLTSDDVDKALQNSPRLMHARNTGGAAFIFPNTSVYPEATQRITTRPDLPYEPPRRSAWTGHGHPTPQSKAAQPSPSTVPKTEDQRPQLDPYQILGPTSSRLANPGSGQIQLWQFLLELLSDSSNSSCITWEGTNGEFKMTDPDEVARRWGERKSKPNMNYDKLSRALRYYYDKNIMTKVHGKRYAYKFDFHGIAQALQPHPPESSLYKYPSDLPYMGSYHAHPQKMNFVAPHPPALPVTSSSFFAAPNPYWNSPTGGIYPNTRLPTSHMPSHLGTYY
To be noted: protein: recombinant; tags: N-terminal GST; dsDNA, one strand shown. The essentials: as §1

A further experiment addresses ELF1 (Homo sapiens, UniProt P32519 1-619). Conditions: protein: recombinant; tags: N-terminal GST; dsDNA, one strand shown. The essentials: as §1
The target of a further experiment is T5, EHF (Homo sapiens, UniProt Q9NZC4 1-300).
T5 sequence: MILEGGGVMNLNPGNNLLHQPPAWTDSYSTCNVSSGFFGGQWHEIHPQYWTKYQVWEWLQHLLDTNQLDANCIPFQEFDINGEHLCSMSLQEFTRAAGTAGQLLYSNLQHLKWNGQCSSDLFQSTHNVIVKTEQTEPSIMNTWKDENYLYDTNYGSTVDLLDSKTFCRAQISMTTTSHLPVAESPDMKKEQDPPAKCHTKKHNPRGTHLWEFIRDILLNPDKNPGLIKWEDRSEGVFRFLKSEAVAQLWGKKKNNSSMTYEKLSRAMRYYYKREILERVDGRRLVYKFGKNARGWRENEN
To be noted: protein: recombinant; tags: N-terminal GST; dsDNA, one strand shown. A digest of the protocol: as §1

The next experiment deals with SPI1 (Homo sapiens, UniProt P17947 1-270). Conditions: protein: recombinant; tags: N-terminal GST; dsDNA, one strand shown. The essentials:
as §1

The next experiment deals with SPIB (Homo sapiens, UniProt Q01892 1-262). Conditions: protein: recombinant; tags: N-terminal GST; dsDNA, one strand shown. A digest of the protocol: as §1
SPIB, sequence (Q01892 whole entry): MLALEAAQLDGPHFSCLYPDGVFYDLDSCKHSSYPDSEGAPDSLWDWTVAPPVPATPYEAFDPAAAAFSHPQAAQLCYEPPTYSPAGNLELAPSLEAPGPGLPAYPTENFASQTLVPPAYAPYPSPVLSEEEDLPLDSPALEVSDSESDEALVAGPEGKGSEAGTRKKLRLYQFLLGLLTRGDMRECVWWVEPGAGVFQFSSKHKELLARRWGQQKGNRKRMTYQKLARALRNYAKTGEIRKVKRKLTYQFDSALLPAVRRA
In a further experiment the target is T6, ELK3 (Homo sapiens, UniProt P41970 1-407).
T6 sequence: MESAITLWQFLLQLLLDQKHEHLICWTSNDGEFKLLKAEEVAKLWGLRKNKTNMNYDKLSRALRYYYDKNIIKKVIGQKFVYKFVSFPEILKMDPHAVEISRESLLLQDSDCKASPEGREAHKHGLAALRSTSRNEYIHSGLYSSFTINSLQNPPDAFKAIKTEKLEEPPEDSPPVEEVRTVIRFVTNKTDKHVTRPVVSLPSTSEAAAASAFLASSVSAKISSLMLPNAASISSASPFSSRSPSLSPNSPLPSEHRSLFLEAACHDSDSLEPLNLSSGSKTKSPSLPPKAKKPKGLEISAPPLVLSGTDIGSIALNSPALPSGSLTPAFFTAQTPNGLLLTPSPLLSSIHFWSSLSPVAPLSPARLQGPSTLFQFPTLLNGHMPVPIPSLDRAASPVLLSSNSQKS
Conditions: protein: recombinant; tags: N-terminal GST; dsDNA, one strand shown. A digest of the protocol:
as §1

The next experiment has as its target T7, FEV (Homo sapiens, UniProt Q99581 1-238).
T7 sequence: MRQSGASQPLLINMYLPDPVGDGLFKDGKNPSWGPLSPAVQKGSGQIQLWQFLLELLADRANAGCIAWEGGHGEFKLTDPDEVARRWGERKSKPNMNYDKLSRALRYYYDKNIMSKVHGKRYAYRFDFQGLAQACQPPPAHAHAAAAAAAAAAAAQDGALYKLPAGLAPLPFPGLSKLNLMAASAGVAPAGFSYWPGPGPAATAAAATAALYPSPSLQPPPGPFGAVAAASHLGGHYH
Conditions: protein: recombinant; tags: N-terminal GST; dsDNA, one strand shown. The essentials: as §1

The next experiment deals with ETV5 (Homo sapiens, UniProt P41161 1-510). Conditions: protein: recombinant; tags: N-terminal GST; dsDNA, one strand shown. A digest of the protocol: as §1
ETV5, sequence (P41161 whole entry): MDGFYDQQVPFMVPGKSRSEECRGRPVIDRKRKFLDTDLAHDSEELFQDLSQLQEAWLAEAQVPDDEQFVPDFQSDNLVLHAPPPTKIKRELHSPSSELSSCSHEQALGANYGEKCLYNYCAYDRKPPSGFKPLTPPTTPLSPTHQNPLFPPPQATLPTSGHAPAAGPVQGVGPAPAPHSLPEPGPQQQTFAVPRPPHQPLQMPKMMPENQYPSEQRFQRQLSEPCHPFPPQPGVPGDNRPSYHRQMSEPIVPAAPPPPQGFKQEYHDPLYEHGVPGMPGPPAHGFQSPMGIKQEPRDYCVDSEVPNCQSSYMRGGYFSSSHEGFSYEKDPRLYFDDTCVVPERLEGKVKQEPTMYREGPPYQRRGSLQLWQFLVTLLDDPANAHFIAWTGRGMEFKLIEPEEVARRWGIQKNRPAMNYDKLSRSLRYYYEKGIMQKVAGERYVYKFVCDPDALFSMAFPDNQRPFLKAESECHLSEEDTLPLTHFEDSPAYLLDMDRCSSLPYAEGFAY
The target of the next experiment is HSF1 (Homo sapiens, UniProt Q00613 1-529). Conditions: protein: recombinant; tags: N-terminal GST; chain copies: 3; dsDNA, one strand shown. The essentials:
as §1

A further experiment has as its target T8, SPIC (Homo sapiens, UniProt Q8N5J4 1-248).
T8 sequence: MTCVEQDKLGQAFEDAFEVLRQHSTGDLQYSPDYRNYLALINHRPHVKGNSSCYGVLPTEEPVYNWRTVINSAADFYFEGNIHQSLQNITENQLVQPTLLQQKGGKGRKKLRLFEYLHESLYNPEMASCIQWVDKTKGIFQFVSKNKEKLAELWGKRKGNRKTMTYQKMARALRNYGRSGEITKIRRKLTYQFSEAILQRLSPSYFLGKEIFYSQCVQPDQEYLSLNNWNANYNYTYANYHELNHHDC
Conditions: protein: recombinant; tags: N-terminal GST; dsDNA, one strand shown. A digest of the protocol: as §1

For another experiment, the target named is ELF4 (Homo sapiens, UniProt Q99607 1-663). To be noted: protein: recombinant; tags: N-terminal GST; dsDNA, one strand shown. The essentials: as §1
ELF4, sequence (Q99607 whole entry): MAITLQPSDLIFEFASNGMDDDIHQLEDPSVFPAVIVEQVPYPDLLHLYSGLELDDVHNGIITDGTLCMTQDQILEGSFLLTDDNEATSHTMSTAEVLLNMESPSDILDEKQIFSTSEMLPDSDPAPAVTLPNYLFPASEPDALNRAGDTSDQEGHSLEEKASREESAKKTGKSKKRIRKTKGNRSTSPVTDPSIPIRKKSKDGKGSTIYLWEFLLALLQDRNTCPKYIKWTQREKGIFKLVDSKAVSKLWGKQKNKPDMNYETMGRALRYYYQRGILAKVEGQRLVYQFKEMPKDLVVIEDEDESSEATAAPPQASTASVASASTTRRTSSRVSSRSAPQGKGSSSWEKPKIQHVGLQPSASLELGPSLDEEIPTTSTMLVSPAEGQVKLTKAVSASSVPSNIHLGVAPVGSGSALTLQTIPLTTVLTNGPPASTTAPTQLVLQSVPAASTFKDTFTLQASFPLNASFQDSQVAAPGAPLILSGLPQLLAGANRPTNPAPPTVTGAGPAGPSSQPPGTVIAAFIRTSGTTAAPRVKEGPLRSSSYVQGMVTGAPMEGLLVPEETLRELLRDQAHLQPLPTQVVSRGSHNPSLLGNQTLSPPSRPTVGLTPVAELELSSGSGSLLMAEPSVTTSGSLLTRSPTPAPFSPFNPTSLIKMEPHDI
A further experiment addresses T9, ELK4 (Homo sapiens, UniProt P28324-2 1-405).
T9 sequence: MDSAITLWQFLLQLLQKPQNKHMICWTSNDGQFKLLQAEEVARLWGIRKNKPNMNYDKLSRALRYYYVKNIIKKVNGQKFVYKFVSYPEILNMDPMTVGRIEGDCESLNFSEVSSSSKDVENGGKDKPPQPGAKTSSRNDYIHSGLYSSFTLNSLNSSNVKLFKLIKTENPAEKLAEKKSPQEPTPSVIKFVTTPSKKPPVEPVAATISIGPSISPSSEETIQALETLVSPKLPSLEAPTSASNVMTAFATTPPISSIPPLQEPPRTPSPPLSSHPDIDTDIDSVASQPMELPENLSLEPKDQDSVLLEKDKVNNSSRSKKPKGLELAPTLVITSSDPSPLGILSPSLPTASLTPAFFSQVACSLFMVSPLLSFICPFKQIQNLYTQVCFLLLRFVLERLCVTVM
To be noted: protein: recombinant; tags: N-terminal GST; dsDNA, one strand shown. A digest of the protocol:
as §1

For the next experiment, the target named is T10, ETV2 (Homo sapiens, UniProt O00321 1-342).
T10 sequence: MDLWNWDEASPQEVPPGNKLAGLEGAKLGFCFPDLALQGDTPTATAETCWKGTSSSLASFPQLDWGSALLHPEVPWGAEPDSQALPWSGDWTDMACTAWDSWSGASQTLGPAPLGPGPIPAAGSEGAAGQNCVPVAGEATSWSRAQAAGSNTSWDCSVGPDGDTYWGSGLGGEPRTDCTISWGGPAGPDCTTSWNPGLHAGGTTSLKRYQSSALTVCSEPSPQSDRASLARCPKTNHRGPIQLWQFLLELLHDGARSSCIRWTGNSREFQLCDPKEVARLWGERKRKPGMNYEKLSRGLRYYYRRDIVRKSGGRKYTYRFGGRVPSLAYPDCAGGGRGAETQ
Conditions: protein: recombinant; tags: N-terminal GST; dsDNA, one strand shown. A digest of the protocol: as §1

A further experiment deals with T11, ELF3 (Homo sapiens, UniProt P78545 1-371).
T11 sequence: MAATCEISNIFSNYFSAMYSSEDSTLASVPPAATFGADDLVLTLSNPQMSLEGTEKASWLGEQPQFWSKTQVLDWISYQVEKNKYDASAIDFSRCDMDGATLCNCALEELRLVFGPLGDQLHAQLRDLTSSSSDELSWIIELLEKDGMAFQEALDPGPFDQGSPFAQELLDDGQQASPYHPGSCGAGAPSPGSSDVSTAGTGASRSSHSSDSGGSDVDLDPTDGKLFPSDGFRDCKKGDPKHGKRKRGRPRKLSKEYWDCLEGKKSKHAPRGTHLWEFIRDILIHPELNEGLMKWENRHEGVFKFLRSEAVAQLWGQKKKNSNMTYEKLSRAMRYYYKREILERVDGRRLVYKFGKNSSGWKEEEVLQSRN
Conditions: protein: recombinant; tags: N-terminal GST; dsDNA, one strand shown. A digest of the protocol:
as §1

The target of the next experiment is CRX (Homo sapiens, UniProt O43186 1-299). Conditions: protein: recombinant; tags: N-terminal GST; dsDNA, one strand shown. The essentials:
as §1

Another experiment concerns the target ETV1 (Homo sapiens, UniProt P50549 1-477). To be noted: protein: recombinant; tags: N-terminal GST; dsDNA, one strand shown. The essentials:
as §1

ELF1, sequence (P32519 whole entry): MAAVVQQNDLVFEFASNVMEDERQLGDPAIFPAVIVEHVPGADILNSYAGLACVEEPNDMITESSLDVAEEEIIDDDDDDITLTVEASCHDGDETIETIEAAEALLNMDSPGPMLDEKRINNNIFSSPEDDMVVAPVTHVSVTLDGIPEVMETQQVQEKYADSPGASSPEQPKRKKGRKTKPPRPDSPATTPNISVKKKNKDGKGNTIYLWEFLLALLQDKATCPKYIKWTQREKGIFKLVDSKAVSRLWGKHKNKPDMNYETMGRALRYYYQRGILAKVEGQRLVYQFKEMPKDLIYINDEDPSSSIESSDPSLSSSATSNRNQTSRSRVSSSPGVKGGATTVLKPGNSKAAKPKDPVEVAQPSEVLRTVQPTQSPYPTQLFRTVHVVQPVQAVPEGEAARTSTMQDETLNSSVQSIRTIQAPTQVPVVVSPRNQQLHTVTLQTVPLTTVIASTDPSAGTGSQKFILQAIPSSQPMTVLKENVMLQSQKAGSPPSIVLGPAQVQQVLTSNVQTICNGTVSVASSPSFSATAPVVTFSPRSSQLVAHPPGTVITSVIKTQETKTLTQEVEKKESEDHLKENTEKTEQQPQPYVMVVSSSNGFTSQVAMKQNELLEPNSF
ETV1, sequence (P50549 whole entry): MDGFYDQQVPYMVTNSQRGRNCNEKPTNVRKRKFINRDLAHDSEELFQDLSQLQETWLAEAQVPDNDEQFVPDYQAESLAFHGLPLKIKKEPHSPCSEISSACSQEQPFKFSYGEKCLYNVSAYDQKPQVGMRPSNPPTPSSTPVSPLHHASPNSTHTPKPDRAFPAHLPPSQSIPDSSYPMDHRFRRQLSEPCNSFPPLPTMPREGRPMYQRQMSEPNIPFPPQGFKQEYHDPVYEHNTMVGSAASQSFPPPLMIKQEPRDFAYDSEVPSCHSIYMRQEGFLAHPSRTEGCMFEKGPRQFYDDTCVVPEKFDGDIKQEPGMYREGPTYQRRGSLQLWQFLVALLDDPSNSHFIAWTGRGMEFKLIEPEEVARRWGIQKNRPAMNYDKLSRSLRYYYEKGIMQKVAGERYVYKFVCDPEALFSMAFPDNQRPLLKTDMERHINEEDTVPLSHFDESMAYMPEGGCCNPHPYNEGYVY
CRX, sequence (O43186 whole entry): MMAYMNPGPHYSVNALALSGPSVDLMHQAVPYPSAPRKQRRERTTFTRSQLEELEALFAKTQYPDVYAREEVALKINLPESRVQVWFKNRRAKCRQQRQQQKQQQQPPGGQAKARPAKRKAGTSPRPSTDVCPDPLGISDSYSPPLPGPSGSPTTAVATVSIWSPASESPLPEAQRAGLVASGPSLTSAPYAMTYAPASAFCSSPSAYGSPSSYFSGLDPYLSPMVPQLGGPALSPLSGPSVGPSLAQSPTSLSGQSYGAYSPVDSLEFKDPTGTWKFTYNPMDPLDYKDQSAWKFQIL
HSF1, sequence (Q00613 whole entry): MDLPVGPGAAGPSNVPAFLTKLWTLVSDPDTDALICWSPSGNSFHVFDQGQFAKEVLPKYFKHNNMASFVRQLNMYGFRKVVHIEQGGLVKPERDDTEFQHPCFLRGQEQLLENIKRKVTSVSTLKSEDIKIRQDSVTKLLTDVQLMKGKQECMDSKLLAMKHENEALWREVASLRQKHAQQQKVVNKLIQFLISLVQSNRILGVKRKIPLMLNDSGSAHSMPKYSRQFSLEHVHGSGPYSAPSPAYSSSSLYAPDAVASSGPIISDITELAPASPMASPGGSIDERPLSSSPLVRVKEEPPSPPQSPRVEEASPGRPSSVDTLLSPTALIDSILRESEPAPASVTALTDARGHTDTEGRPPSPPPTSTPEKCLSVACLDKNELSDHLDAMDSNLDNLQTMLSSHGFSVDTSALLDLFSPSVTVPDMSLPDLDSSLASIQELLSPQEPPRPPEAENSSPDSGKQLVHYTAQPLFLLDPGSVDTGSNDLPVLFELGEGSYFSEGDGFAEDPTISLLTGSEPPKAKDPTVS

On to CCCGGA, for which the binding signal with FLI1 is 2.74 fold enrichment (6-mer frequency, TF over GST control); with ELK1, 2.61 fold enrichment (6-mer frequency, TF over GST control); in the experiment with GABPA, 2.61 fold enrichment (6-mer frequency, TF over GST control); with ERG, 2.99 fold enrichment (6-mer frequency, TF over GST control); in the experiment with ELF1 it was 2.87 fold enrichment (6-mer frequency, TF over GST control); with EHF, 2.95 fold enrichment (6-mer frequency, TF over GST control). Also, the binding signal with SPI1 was 2.47 fold enrichment (6-mer frequency, TF over GST control); with SPIB it was 3.06 fold enrichment (6-mer frequency, TF over GST control); in the experiment with ELK3, 2.85 fold enrichment (6-mer frequency, TF over GST control); with FEV, 2.77 fold enrichment (6-mer frequency, TF over GST control); with ETV5, 3.14 fold enrichment (6-mer frequency, TF over GST control); with HSF1, 1.14 fold enrichment (6-mer frequency, TF over GST control). In addition, the binding signal is 2.52 fold enrichment (6-mer frequency, TF over GST control) with SPIC; 2.6 fold enrichment (6-mer frequency, TF over GST control) with ELF4; 2.16 fold enrichment (6-mer frequency, TF over GST control) in the experiment with ELK4; 2.55 fold enrichment (6-mer frequency, TF over GST control) with ETV2; 2.88 fold enrichment (6-mer frequency, TF over GST control) with ELF3; 1.03 fold enrichment (6-mer frequency, TF over GST control) in the experiment with CRX. For the same sequence, in the experiment with ETV1, the binding signal is 2.98 fold enrichment (6-mer frequency, TF over GST control).
